Here are results for 8 compounds from PubChem BioAssay (Tox21).

Each structure is given as a SMILES string. Records with an inconclusive call do not appear. A number with no mark means an inactive call. Active and inactive are the calls of the source. Unless noted, calls come from the whole dose curve; as a rule, active = well fitted curve in the direction sought with a large enough effect in the repeat runs; inconclusive = weak or mixed curves; inactive = no such curve, though single readings can be large; an effect the other way counts as inactive or inconclusive.

A short description of assay [1]: qHTS assay to identify small molecule agonists of the vitamin D receptor (VDR) signaling pathway - cell viability counter screen (AID 743224). Note: % is set by controls: 0 for no effect and ±100 for the full control effect; nearly all actives have a fitted effect of over 50% in size. The method, boiled down: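 Counter screen for cytotoxicity: VDR-bla cells at 2,000 cells/well, 16 h compound exposure, then CellTiter-Glo luminescence after the beta-lactamase measurement.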
A short description of assay [2]: qHTS assay to identify small molecule agonists of the NFkB signaling pathway (AID 1159509; active = well fitted curve in the direction sought with a large enough effect in the signal ratio in the repeat runs, not every such curve was filed as active; the % refers to the signal ratio; note: % is set by controls: 0 for no effect and ±100 for the full control effect). An outline of the steps: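 Pathway activation was measured in ME-180 cells stably expressing beta-lactamase under NF-kB response element control. Substrate cleavage was read as the 460/530 nm emission shift after 5 hr compound incubation.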
A general note: qHTS replaces the single test concentration by a dilution series.

Assay [3] in a line: qHTS assay to identify small molecule agonists of the NFkB signaling pathway - cell viability counter screen (AID 1159515; calls by dose curve; note: % is set by controls: 0 for no effect and ±100 for the full control effect; nearly all actives have a fitted effect of over 55% in size). An outline of the steps: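 Counter screen run alongside the NFkB-bla agonist assay: ME-180 reporter cells exposed to compounds for 5 hr, then lysed with CellTiter-Glo in the same wells. Luminescence, read after 30 min, reflects viable cells.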
The nature of assay [4]: qHTS assay to identify small molecule agonists of the endoplasmic reticulum stress response signaling pathway (AID 1159516; active = well fitted activation curve with a large enough effect in the signal ratio in the repeat runs, not every such curve was filed as active; the % refers to the signal ratio; note: % is set by controls: 0 for no effect and ±100 for the full control effect). The method, boiled down: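 For this screen, HeLa cells stably carrying beta-lactamase under the ER stress response element received test compounds, positive controls or DMSO for 5 hr at 37 C; B/G FRET substrate was then added and dual-wavelength emission recorded.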

Assay [5] is described as follows: qHTS assay to identify small molecule agonists of the endoplasmic reticulum stress response signaling pathway - cell viability counter screen (AID 1159517; calls by dose curve; note: % is set by controls: 0 for no effect and ±100 for the full control effect; nearly all actives have a fitted effect of over 50% in size). An outline of the steps:
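Cpd-treated ESRE-bla HeLa (5 hr, 37 C) → LiveBLAzer 2 hr RT → CellTiter-Glo 30 min RT → luminescence.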

A short description of assay [6]: qHTS assay to identify small molecule antagonists of the retinoid-related orphan receptor gamma (ROR-gamma) signaling pathway - cell viability counter screen (AID 1159520). Note: % is set by controls: 0 for no effect and ±100 for the full control effect; nearly all actives have a fitted effect of over 50% in size. An outline of the steps: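 Tet-on ROR gamma CHO cells (1,000/well) were plated 4 hr, given compounds in DMSO for 2 hr at 37 C, then induced with 1 uM final doxycycline for 16 hr. Viability was read as ATP by CellTiter-Glo luminescence after 30 min.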

For assay [7], the target named is Nuclear receptor ROR-gamma (Homo sapiens) (UniProt P51449). Briefly: qHTS assay to identify small molecule antagonists of the retinoid-related orphan receptor gamma (ROR-gamma) signaling pathway (AID 1159521; note: top concentration of the series differs between compounds; % is set by controls: 0 for no effect and ±100 for the full control effect; nearly all actives have a fitted effect of over 50% in size). An outline of the steps: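 Antagonist read-out: drop in luminescence (ONE-Glo) from an RORE-LUC reporter in CHO cells with doxycycline-inducible ROR-gamma; 2 hr compound pretreatment, 1 uM doxycycline, 16 hr incubation at 37 C.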

A short description of assay [8]: qHTS assay to identify small molecule agonists of the AP-1 signaling pathway - cell viability counter screen (AID 1159525; calls by dose curve; note: nearly all actives have a fitted effect of over 55% in size). The method, boiled down:
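Each titration point was normalised to DMSO and tetra n-octyl ammonium bromide controls. The read was Cell Titer Glo luminescence after 30 min at RT, following 5 h compound exposure of ME-180 AP-1-bla cells at 37 °C.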

A short description of assay [9]: qHTS assay to identify small molecule agonists of the AP-1 signaling pathway (AID 1159526; calls by dose curve; note: % is set by controls: 0 for no effect and ±100 for the full control effect).
Assay [10] addresses Retinoic acid receptor RXR-alpha (Homo sapiens) (UniProt P19793). Briefly: qHTS assay to identify small molecule agonists of the RXR signaling pathway (AID 1159527; calls by dose curve; note: % is set by controls: 0 for no effect and ±100 for the full control effect; nearly all actives have a fitted effect of over 35% in size). The method, boiled down:
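Agonist-mode beta-lactamase reporter assay: HEK 293T RXR-alpha-UAS-bla cells treated 16 hr at 37 C with compounds, 9-cis retinoic acid as positive control. LiveBLAzer FRET substrate, 405 nm excitation, 460/530 nm emission.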

Assay [11] can be described thus: qHTS assay to identify small molecule agonists of the RXR signaling pathway - cell viability counter screen (AID 1159529). An outline of the steps:
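CellTiter-Glo luminescence gave viability in the wells also read for beta-lactamase. Cells (RXR-alpha-UAS-bla HEK 293T, 2% charcoal-stripped FBS medium) had 5 hr plating, then 16 hr compound exposure at 37 C; tetraoctyl ammonium bromide served as positive control.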

Assay [12] is described as follows: qHTS assay to identify small molecule antagonists of the retinoid acid receptor (RAR) signaling pathway - cell viability counter screen (AID 1159551). Note: % is set by controls: 0 for no effect and ±100 for the full control effect; nearly all actives have a fitted effect of over 35% in size. An outline of the steps: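 Measured by luminescent ATP detection, viability reflects C3RL4 cells treated 6 h at 37 C with test chemicals in the presence of 1 uM (final) retinol.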
Assay [13] can be described thus: qHTS assay to identify small molecule antagonists of the retinoic acid receptor (RAR) signaling pathway (AID 1159552). An outline of the steps:
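Luminescent RARE reporter read-out in C3RL4 cells: 6 hr co-treatment at 37 C of test compounds with retinol at 1 uM final. Cells plated overnight beforehand; luciferase reagent incubated 30 min at room temperature before reading.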

Assay [14] is described as follows: qHTS assay to identify small molecule agonists of the constitutive androstane receptor (CAR) signaling pathway - cell viability counter screen (AID 1224836). Note: % is set by controls: 0 for no effect and ±100 for the full control effect; nearly all actives have a fitted effect of over 45% in size. The method, boiled down:
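Cell viability multiplexed with the CAR agonist screen: CellTiter-Fluor fluorescence after 23 hr at 37 C. HepG2-CYP2B6-hCAR cells got compounds at 15 concentrations with PK11195 at 0.75 uM final.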

A short description of assay [15]: qHTS assay to identify small molecule antagonists of the constitutive androstane receptor (CAR) signaling pathway - cell viability counter screen (AID 1224837). Note: nearly all actives have a fitted effect of over 45% in size. Note: potency is the fitted concentration of half-maximal effect. An outline of the steps: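 To flag cytotoxic false antagonists, HepG2 hCAR/CYP2B6-2.2kb cells were treated 23 hr with 15-concentration compound series and 50 nM CITCO at 37 C/5% CO2; CellTiter-Fluor fluorescence was the measured end point.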

A short description of assay [16]: qHTS assay to identify small molecule antagonists of the vitamin D receptor (VDR) signaling pathway - cell viability counter screen (AID 743225). An outline of the steps:
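Cytotoxicity counter screen read by CellTiter-Glo luminescence (30 min, room temperature) in the same wells as the VDR-bla antagonist readout. HEK 293T VDR-UAS-bla cells had 16 h at 37C with compound and 3 nM (final) 1-alpha,25-dihydroxyvitamin D3, then 2 h with FRET substrate.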

The nature of assay [17]: qHTS assay to identify small molecule agonists of the retinoic acid receptor (RAR) signaling pathway (AID 1159553). Note: % is set by controls: 0 for no effect and ±100 for the full control effect. As to conditions: C3RL4 RARE luciferase reporter, agonist, 6 h; activation: at 73.3 µM (top of the series). The method, boiled down: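 6 hr compound exposure (DMSO vehicle) of overnight-plated C3RL4 RARE-luc cells at 37 C; luminescence quantified after 30 min RT with luciferase reagent.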

Assay [18] can be described thus: qHTS assay to identify small molecule antagonists of the estrogen related receptor (ERR) signaling pathway from Tox21 library - cell viability counter screen (AID 1224834). Note: % is set by controls: 0 for no effect and ±100 for the full control effect; nearly all actives have a fitted effect of over 30% in size. The method, boiled down:
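Seeded ERR cells were rested 6 h at 37 C/5% CO2 before compounds, positive and negative controls or DMSO were added. Incubation continued for 17.5 h, and viability was then quantified by CellTiter-Fluor fluorescence.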

Assay [19] addresses Nuclear receptor subfamily 1 group I member 3 (Homo sapiens) (UniProt Q14994). The experiment in a line: qHTS assay to identify small molecule antagonists of the constitutive androstane receptor (CAR) signaling pathway (AID 1224838).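 Note: HepG2 cells stably expressing hCAR with CYP2B6 luciferase reporter stimulated by CITCO; % is set by controls: 0 for no effect and ±100 for the full control effect; nearly all actives have a fitted effect of over 40% in size.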 The method, boiled down: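 Human hepatoma HepG2 cells expressing hCAR and a CYP2B6 promoter (2.2 kb) luciferase construct; compound titration (15 points) with 50 nM CITCO final, 24 h at 37 C/5% CO2; luminescence via ONE-Glo after 30 min at room temperature.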

Assay [20] has as its target Luciferin 4-monooxygenase (Photinus pyralis) (UniProt P08659). Briefly: qHTS assay to identify small molecule inhibitors of firefly luciferase (AID 1224835). Note: nearly all actives have a fitted effect of over 25% in size. Note: potency is the fitted concentration of half-maximal effect. An outline of the steps: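 Quantitative HTS format; KM concentrations of both substrates. Purified P. pyralis FLuc activity quantified from luminescence images.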

Chain of Luciferin 4-monooxygenase (Photinus pyralis) (P08659 whole entry, looked up): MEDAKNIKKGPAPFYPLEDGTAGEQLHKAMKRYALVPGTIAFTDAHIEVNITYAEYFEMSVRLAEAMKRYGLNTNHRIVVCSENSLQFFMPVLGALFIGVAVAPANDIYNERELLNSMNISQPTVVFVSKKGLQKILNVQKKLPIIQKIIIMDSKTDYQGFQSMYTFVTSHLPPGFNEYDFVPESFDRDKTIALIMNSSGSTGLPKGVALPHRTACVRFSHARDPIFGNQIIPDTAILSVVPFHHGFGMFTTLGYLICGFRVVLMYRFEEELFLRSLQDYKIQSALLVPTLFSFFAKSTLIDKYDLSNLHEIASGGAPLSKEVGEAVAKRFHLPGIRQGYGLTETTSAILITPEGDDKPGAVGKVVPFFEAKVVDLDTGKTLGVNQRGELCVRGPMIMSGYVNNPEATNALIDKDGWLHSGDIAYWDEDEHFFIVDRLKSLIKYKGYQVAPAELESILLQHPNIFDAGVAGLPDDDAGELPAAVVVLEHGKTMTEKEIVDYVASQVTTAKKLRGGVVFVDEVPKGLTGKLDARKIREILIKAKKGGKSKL
Chain of Retinoic acid receptor RXR-alpha (Homo sapiens) (P19793 whole entry, looked up): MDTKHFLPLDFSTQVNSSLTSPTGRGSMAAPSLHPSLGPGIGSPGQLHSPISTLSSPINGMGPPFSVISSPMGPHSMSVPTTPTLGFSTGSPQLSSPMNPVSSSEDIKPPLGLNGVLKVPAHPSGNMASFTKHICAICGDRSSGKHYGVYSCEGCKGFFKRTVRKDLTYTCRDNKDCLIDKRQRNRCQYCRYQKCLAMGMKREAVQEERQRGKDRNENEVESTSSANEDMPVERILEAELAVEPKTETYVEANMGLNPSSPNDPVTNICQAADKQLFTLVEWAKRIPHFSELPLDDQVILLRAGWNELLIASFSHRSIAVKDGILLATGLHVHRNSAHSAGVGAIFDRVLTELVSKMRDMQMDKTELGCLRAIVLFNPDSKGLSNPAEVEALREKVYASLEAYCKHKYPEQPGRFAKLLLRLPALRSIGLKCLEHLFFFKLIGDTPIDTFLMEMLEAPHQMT
Chain of Nuclear receptor subfamily 1 group I member 3 (Homo sapiens) (Q14994 whole entry, looked up): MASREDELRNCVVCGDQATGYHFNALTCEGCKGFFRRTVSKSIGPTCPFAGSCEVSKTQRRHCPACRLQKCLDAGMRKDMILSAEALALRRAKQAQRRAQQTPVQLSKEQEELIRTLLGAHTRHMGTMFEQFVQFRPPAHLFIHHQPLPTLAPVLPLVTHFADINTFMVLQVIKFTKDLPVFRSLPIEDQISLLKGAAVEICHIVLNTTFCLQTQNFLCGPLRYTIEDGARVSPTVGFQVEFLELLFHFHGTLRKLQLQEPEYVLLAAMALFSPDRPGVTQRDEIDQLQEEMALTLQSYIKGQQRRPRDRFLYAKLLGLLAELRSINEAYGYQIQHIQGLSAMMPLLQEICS

With `Nc1ccnc(=O)[nH]1`, the result in assay [1], in assay [2], in assay [3], in [4], in assay [5] and in assay [6] was inactive. Moreover, the outcome in assay [7], in [8], in assay [9], in assay [11], in assay [12] and in assay [14] was inactive. Moreover, the Potency result in assay [10], in [13] and in [15] was “inactive” each time.

As for `O=S(=O)(O)SSS(=O)(=O)O`, the result in assay [1], in [16], in [2], in assay [3], in [4] and in assay [5] was inactive. Further, the outcome in [6], in [7], in [8], in assay [9], in assay [12] and in assay [14] was inactive. The Potency entry in [10], in [13], in assay [17], in assay [18] and in assay [19] was “inactive” in each case.

As for `CC(C)CCCC(C)CC=O` (stereo unspecified), the compound was classed as inactive in [1], in assay [16], in [2], in [3], in assay [4] and in assay [5]. The compound was classed as inactive in [6], in assay [7], in assay [8], in assay [9], in assay [12] and in assay [14]. Further, the Potency entry in assay [10], in assay [13], in assay [17], in assay [18], in assay [20] and in assay [15] was “inactive” in each case.

For `Cc1cccc(NC(=S)N(C)C)c1`, the call in assay [1], in [16], in [2], in assay [3], in assay [4] and in [5] was inactive. Also, the call in [6], in [7], in assay [8], in assay [9], in assay [12] and in assay [14] was inactive. Further, the Potency result in [10], in [13], in assay [17], in assay [18] and in assay [20] was “inactive” each time. Besides, in assay [15], the Potency is 61.1 µM (active).

Take `CC1(N)CCC(C(C)(C)N)CC1` (stereo unspecified): the call in assay [1], in [16], in assay [2], in assay [3], in assay [4] and in assay [5] was inactive. Further, the compound was called inactive in assay [6], in assay [7], in assay [8], in assay [9], in assay [12] and in [14]. Moreover, the Potency result in assay [10], in [13], in assay [17] and in [18] was “inactive” in each case.

With `CCC(C)(CCC(C)C)C(=O)[O-].CCC(C)(CCC(C)C)C(=O)[O-].[Zn+2]` (stereo unspecified), the call in assay [1], in assay [16], in [2], in assay [3], in assay [4] and in assay [5] was inactive. Moreover, the compound was called inactive in [6], in assay [7], in [9], in assay [11], in [12] and in assay [14]. For the same compound, the Potency entry in [10], in [13], in assay [17], in assay [18] and in assay [15] was “inactive” each time. Moreover, the Potency in [20] was 25.2 µM (active).

As to `Nc1c(NC/C=C\COc2cc(CN3CCCCC3)ccn2)c(=O)c1=O`, the result in [1], in assay [16], in assay [2], in assay [3], in assay [4] and in assay [5] was inactive. The activity, negative = cytotoxicity in assay [6] was 0% [at 19 µM]. For the same compound, the activity change, negative = inhibition in assay [7] is -0.0898% [at 19 µM]; in [20], 10.6% [at 23.6 µM]. The viability change, negative = cytotoxic in assay [8] was -1.48% [at 15.8 µM]; in [18], -12.4% [at 19 µM]. The figures for the activation in assay [9] and in [10] were -3.62% [at 15.8 µM] and 10.6% [at 15.8 µM], respectively. In addition, the activity change, negative = cytotoxicity in [12] is 3.28% [at 19 µM]. Moreover, the activity, negative = inhibition was -5.94% [at 19 µM] in [13] and 4.07% [at 19 µM] in assay [19]. In addition, the Potency entry in [17] was “inactive”.

As to `Nc1cc(C(=O)O)ccc1Cl`, the compound was called inactive in assay [1], in [16], in [2], in assay [3], in assay [4] and in assay [5]. Besides, the result in assay [6], in assay [7], in assay [8], in assay [9], in assay [12] and in assay [14] was inactive. Also, the Potency entry in assay [10], in assay [13], in [17], in assay [18] and in assay [20] was “inactive” each time.
